Assay results taken from PubChem BioAssay (Tox21).
Records with an inconclusive call do not appear. Where a call stands in place of a potency, no number is given. Activity calls are given as the source filed them. The call rests on the fitted dose curve.

Experiment: p53 small molecule agonists, cell-based qHTS assay with human liver microsomes (AID 1963577);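 further: p53 response element beta-lactamase reporter cells with liver microsomes plus NADPH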
Details: HCT-116 p53RE-bla with human liver microsomes, ratio, 16 h; series mostly up to 66 µM
Text: National Center for Advancing Translational Sciences [NCATS]
Division of Preclinical Innovation [DPI]
U.S. Environmental Protection Agency [EPA]
National Institutes of Environmental Health Sciences [NIEHS]
National Toxicology Program [NTP]
U.S. Food and Drug Administration [FDA]
p53, a tumor suppressor protein, is activated following cellular insult, including DNA damage and other cellular stresses. The activation of p53 regulates cell fate by inducing DNA repair, cell cycle arrest, apoptosis, or cellular senescence. The activation of p53, therefore, is a good indicator of DNA damage and other cellular stresses. […] The activation of the reporter gene under culture conditions can be detected by fluorescence intensity.
Tox21 Assay Protocol Summary:
The p53RE-bla cells were dispensed at 4,000cells/3ul/well in 1536-well black-clear bottom plates. After the assay plates were incubated at 37 C, 5% CO2 incubator for 5 hours, 23 nL of compounds dissolved in DMSO, positive controls or DMSO only was transferred to the assay plate. Following compound addition, 3 uL of human liver microsomes (XenoTech, Kansas City, KS) at final concentration of 0.5 mg/mL and 1uL of Beta-Nicotinamide adenine dinucleotide 2-phosphate (NADPH) at final concentration of 0.5 mg/mL were transferred to the assay plate. The plates were incubated at 37 C for 16 hours. 1 uL of LiveBLAzer detection mixture was added to each well and the plates were incubated at room temperature in the dark for 2 h.

Row | SMILES | Potency | activation
1 | CCN(CC)c1ccc(C=O)cc1 | inactive | 
2 | C=CC(=O)OCCCl | inactive | 
3 | NS(=O)(=O)c1cc(C(=O)O)cc(N2CCCC2)c1Oc1ccccc1 | inactive | 
4 | CN(C)C(=O)Nc1ccc(Oc2ccc(Cl)cc2)cc1 | inactive | 
5 | CC(C)(C)OC(=O)c1ccccc1C(=O)O | inactive | 
6 | CCCCCC#CC(=O)OC | inactive | 
7 | O=C(O)CNC(=O)c1ccc([N+](=O)[O-])cc1 | inactive | 
8 | C/C=C/C(=O)OCC(C)C | inactive | 
9 | CC(=O)OCC(=O)[C@@]1(O)CC[C@H]2[C@@H]3CCC4=CC(=O)C=C[C@]4(C)[C@@]3(F)[C@@H](O)C[C@@]21C | inactive | 
10 | O=C(O)Cc1cn(-c2ccccc2)nc1-c1ccc(Cl)cc1 | inactive | 
11 | COC(C)OC | inactive | 
12 | CCCCC(CC)COC(=O)COc1ccc(Cl)cc1C (stereo not given) | inactive | 
13 | CCCCCC[C@@H](CCC)C(=O)O | inactive | 
14 | CCOC(=O)CC#N | inactive | 
15 | Nc1ccn([C@@H]2O[C@H](CO)[C@@H](O)C2(F)F)c(=O)n1 | inactive | 
16 | CN1CC(=O)NC1=N | inactive | 
17 | CCOC(=O)[C@H](CCc1ccccc1)N[C@@H](C)C(=O)N1[C@H](C(=O)O)C[C@@H]2CCC[C@@H]21 | inactive | 
18 | CC1(C)OC[C@@H](COC(=O)CCc2ccc(OC[C@@H](O)CNCCNC(=O)N3CCOCC3)cc2)O1 | inactive | 
19 | O=c1c(O)c(O)c1=O | inactive | 
20 | Oc1cccc(O)c1O | inactive | 

Row | SMILES | Potency | activation
21 | CN1CCN(c2c(F)cc3c(=O)c(C(=O)O)cn4c3c2OCN4C)CC1 |  | 0.808% [at 13.5 µM] (inactive)
22 | CC(C)c1ccc2oc3nc(N)c(C(=O)O)cc3c(=O)c2c1 | inactive | 
23 | CC(C)(C)C(=O)O | inactive | 
24 | CCCCCCCCCCCCCCCC(=O)OC[C@H](O)[C@H]1OC(=O)C(O)=C1O | inactive | 
25 | CCCC(C)c1ccccc1O (stereo not given) | inactive | 
26 | O=C(CCC1CCN(Cc2ccccc2)CC1)c1ccc2c(c1)NCCCC2 | inactive | 
27 | CCC(CO)(CO)[N+](=O)[O-] | inactive | 
28 | N=C1N=C(N)c2ccccc21 | inactive | 
29 | CCCCCCCC(=O)OCC | inactive | 
30 | CCCCCCCC/C=C\CCCCCCCC(=O)OC[C@@H](O)[C@H]1OC[C@H](O)[C@H]1O | inactive | 
31 | CCc1cccc(C)c1N(C(=O)C(=O)O)C(C)COC (stereo not given) | inactive | 
32 | C/C=C/C(=O)CC |  | -15.9% [at 13.5 µM] (inactive)
33 | CCN(CC)CCNC(=O)c1cc(S(C)(=O)=O)ccc1OC | inactive | 
34 | Oc1ccc(C2CNCCc3c2cc(O)c(O)c3Cl)cc1 (stereo not given) | inactive | 
35 | NC1CCN(c2nc3c(cc2F)c(=O)c(C(=O)O)cn3-c2ccc(F)cc2F)C1 (stereo not given) | inactive | 
36 | O=C(O)CCC(=O)OC[C@@H](NC(=O)C(Cl)Cl)[C@H](O)c1ccc([N+](=O)[O-])cc1 | inactive | 
37 | CC(N)C12CC3CC(CC(C3)C1)C2 (stereo not given) | inactive | 
38 | CCCCC(CC)CN (stereo not given) | inactive | 
39 | C=C(C)C(=O)OCCCC | inactive | 
40 | O=C1c2ccccc2C(=O)C1c1ccc2ccccc2n1 | inactive | 
